Consider 28 compounds from PubChem BioAssay (NCI).

Molecules are shown by their SMILES. About 83,000 compounds went through this panel and 20% of them were active in at least one assay; those are over-represented in the sample as a whole.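 Compound tested at a single concentration for 48 hours in 96-well plates; a percent growth value below 10 was scored as active.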 Active and inactive are the calls of the source.

The test relates to HL-60(TB) leukemia. The test is described as follows: NCI-60 one-dose screen, 48 h (100 = growth as untreated, 0 = no growth, -100 = all killed). Conditions: 10 µM unless noted.
Take `Cc1cc(C)c(/C=C2\C(=O)Nc3ccc(NC(=O)CCCCCCC(=O)NO)cc32)[nH]1`: the growth is 19.4% (inactive).

Turning to `COc1cc(OC)c(C(=O)/C=C/c2ccc(C#N)cc2)c(OC)c1`, the growth is -7.85% (active).

Regarding `COc1cnc2c(c1)C(=O)c1c-2n(CCCN2CCC(O)CC2)c(=O)c2cc(Cl)ccc12`, the growth is -35.9% (active).

Consider `O=C(CC(C(=O)c1ccccc1)N1CCN(Cc2ccccc2)CC1)c1ccccc1` (stereo not drawn), for which the growth was 28.5% (inactive).

As for `O=C(Nc1ccccc1)Nc1ccc(C(=O)/C=C/c2ccc(N3CCCC3)cc2)cc1`, the growth is 35.2% (inactive).

With `COc1cc2nc(-c3ccc(Cl)cc3)cc(OCCCN3CCC(O)CC3)c2cc1OC`, the growth is 32.9% (inactive).

As to `CCCCCCCCCCCCNC(=O)N[C@H](C(=O)N[C@H]1/C=C/OCCNC(=O)/C=C/[C@H](C(C)C)NC1=O)C(C)C`, the growth was 93.8% (inactive).

`CCOC(=O)c1c(C)nc2c(c1N)CC(=O)N2Cc1cc(OC)c(OC)c(OC)c1`: the growth is 18.8% (inactive).

As for `COc1cc(C2CC(c3ccc4c(c3)OCO4)=NN2C=O)cc(OC)c1OC` (stereo not drawn), the growth was 0.568% (active).

`O=C(O)C(SC(C(=O)O)c1ccccc1)c1ccccc1` (stereo not drawn): the growth is 95% (inactive).

In the case of `NNc1ccc(S(N)(=O)=O)cc1`, the growth was 75.9% (inactive).

For `Cc1ccc(C(=O)Nc2ccccc2N)cc1`, the growth was -19.5% (active).

On to `Clc1cc2c(nn1)Nc1ccccc1S2`, for which the growth is 102% (inactive).

Consider `CC[N+](CC)=c1ccc2nc3c(cc(NCc4ccccc4)c4ccccc43)oc-2c1`, for which the growth was -41.2% (active).

Take `CCCN1CCN(c2ccc3nc(-c4ccc5nc(-c6cc(OC)c(OC)c(OC)c6)[nH]c5c4)[nH]c3c2)CC1`: the growth was 97.4% (inactive).

Turning to `N#C/C(=C\NC(=S)N=Nc1c(O)[nH]c2ccccc12)c1nc2ccccc2s1`, the growth is 103% (inactive).

For `O=C1NC(=Nc2ccc(O)cc2)S/C1=C\c1cccs1`, the growth is -4.12% (active).

As for `O=c1[nH]c(-c2cccc(F)c2)cc2cc(F)ccc12`, the growth was -24.6% (active).

For `CCOC(=O)n1cc(C2=C(c3ccc(OC)c(OC)c3)COC2=O)c2ccccc21`, the growth was -28.7% (active).

For the compound `CC(=O)Nc1ccc(O)c(C)c1`, the growth was 104% (inactive).

For the compound `COc1cc(OC)cc(-c2ccc(-c3ccc(C(=N)N)s3)s2)c1`, the growth is -71.9% (active).

`O=c1[nH]c2ccc(Br)cc2c2c1C(c1ccc(Cl)cc1)c1c(ncn3nc(-c4ccco4)nc13)O2` (stereo not drawn): the growth is 72.7% (inactive).

Regarding `CC1(O)CCC2CC3OC3(C)CCC3OC3(C)C(O)CC1C2(C)C` (stereo not drawn), the growth is 137% (inactive).

Take `COCN1CCC2N(COC)CCC3N(COC)CCC1N23` (stereo not drawn): the growth is 92.6% (inactive).

In the case of `COc1c(C2CC(=O)Nc3c2c(C)nn3-c2nc3ccccc3[nH]2)cc2c(c1OC)OCO2` (stereo not drawn), the growth was 20.7% (inactive).

`CC(C)(C)OC(=O)NCc1cccc(N=C=S)c1`: the growth was -24% (active).

Consider `COc1cccc2c1C(=O)c1c(O)c3c(c(O)c1C2=O)C[C@@](O)(/C(C)=N/NC(=O)c1cccc([N+](=O)[O-])c1)C[C@@H]3OC1CC(N)C(O)C(C)O1` (stereo partly drawn), for which the growth was -45.1% (active).

Turning to `O=C(Nc1cc(Br)ccn1)c1cc2cc(Nc3nc(-c4ccccc4)nc4ccccc34)ccc2oc1=O`, the growth is 87.3% (inactive).
